A short description of assay [1]: qHTS assay for measurement of the activity of small molecule inhibitors on Zika virus induced Caspase-3 activity in human astrocytoma cells (AID 1224859). In outline: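 In SNB-19 cells plated at 250 cells/well and grown 16-20 h, compounds were applied 1 h before ZIKV (2 FFU/cell). Six hours later caspase-3/7 luminescence was recorded.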
A short description of assay [2]: qHTS assay to identify small molecule inhibitors of chordoma cells - UCH-2 (AID 1259356; note: potency is the fitted concentration of half-maximal effect). (In general: In qHTS, concentration-response curves come from the screen itself.)
A short description of assay [3]: Identifying Small Molecule Inhibitors of Pancreatic Cancer Stem Cells (A2780, Spheroid) (AID 1259357).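 Note: potency is the fitted concentration of half-maximal effect; compound exposure lasted 48 h before the ATP luminescence read.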 Particulars: A2780 spheroid viability. In outline:
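Monolayer and spheroid cultures are compared. Spheroids form over 14 days in stem cell medium on hydrogel-coated low-attachment plates, then are exposed to compound for 48 h before CellTiter-Glo luminescence.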

A short description of assay [4]: Identifying Small Molecule Inhibitors of Pancreatic Cancer Stem Cells (A278, Adherent) (AID 1259361).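 Note: viability read after 48 h compound exposure; nearly all actives have a fitted effect of over 35% in size.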 In outline:
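Viability is scored by CellTiter-Glo luminescence 48 h after dosing, expressed as percent activity against vehicle and no-cell references. Spheroid formats rely on cells cultured 14 days in stem cell media beforehand.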

Assay [5] is described as follows: Identifying Small Molecule Inhibitors of Pancreatic Cancer Stem Cells (Panc1, Adherent) (AID 1259362).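 Note: compound exposure lasted 48 h before the viability read.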 In short, it runs like this:
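After a 4 h attachment period, compounds were pinned into wells and cultures held 48 h under standard incubator conditions. Viability was then measured as CellTiter-Glo luminescence following 10 min at room temperature.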

Assay [6] can be described thus: P-glycoprotein substrates identified in KB-8-5-11 adenocarcinoma cell line, qHTS therapeutic library screen (AID 1346987). Note: nearly all actives have a fitted effect of over 65% in size. Note: potency is the fitted concentration of half-maximal effect. In short, it runs like this: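 Steps: plate 500 KB-8-5-11 cells/well in DMEM + 10% FCS (colchicine removed); pin compounds in dose-response; incubate 72 h, 37 degree C, 5% CO2; add CellTiter-Glo, 5 min; read luminescence.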
Assay [7] in a line: Natriuretic polypeptide receptor (hNpr1) antagonism - Pilot counterscreen GloSensor control cell line (AID 1347045; calls by dose curve; note: potency is the fitted concentration of half-maximal effect). In short, it runs like this:
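Luminescence was read before and 20 min after adding 50 uM SNP, which stimulates soluble guanylyl cyclase. The HEK293 cells expressing the GloSensor cGMP sensor had been preloaded with 2% reagent for 2 h and treated with compound.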
(In general: Counterscreens check selectivity or assay interference.)

Assay [8] deals with Atrial natriuretic peptide receptor 1 (Homo sapiens) (UniProt P16066). Kind of assay: Natriuretic polypeptide receptor (hNpr1) antagonism - Pilot screen (AID 1347049; calls by dose curve;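 note: agonist-evoked cGMP luminescence read 20 min after hNppA addition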; note: potency is the fitted concentration of half-maximal effect). In outline:
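HEK293 cells co-expressing hNpr1 and the GloSensor pGS-40F cGMP luciferase sensor were preloaded with 2% GloSensor reagent for 2 h. Compounds were added for 30 min at room temperature, then cells were stimulated with 0.1 nM hNppA for 20 min before luminescence readout.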

In assay [9] the target is Atrial natriuretic peptide receptor 2 (Homo sapiens) (UniProt P20594). Kind of assay: Natriuretic polypeptide receptor (hNpr2) antagonism - Pilot subtype selectivity assay (AID 1347050; calls by dose curve; note: potency is the fitted concentration of half-maximal effect). In outline: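 cGMP-sensor HEK293/hNpr2 cells; 2% GloSensor reagent 2 h RT; compounds 30 min; baseline luminescence read; 1 nM hNppC agonist 20 min RT; final luminescence read by CCD camera. Antagonism = reduced post-agonist signal.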

Assay [10] concerns the target T1, Tyrosine-protein phosphatase non-receptor type substrate 1 (Homo sapiens) + Leukocyte surface antigen CD47 (Homo sapiens) (UniProt P78324+Q08722). The assay can be described thus: CD47-SIRPalpha protein protein interaction - LANCE assay qHTS validation (AID 1347057; active = well fitted curve in the direction sought with a large enough effect in the signal ratio, with a control signal flat, not every such curve was filed as active; the % refers to the signal ratio; note: series mostly up to about 38 µM). In short, it runs like this:
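First, His-tagged CD47 and Eu-labelled anti-His antibody met the compound for 30 min; next, site-specifically biotinylated SIRPalpha was added for 30 min; finally streptavidin-APC was added before reading the TR-FRET ratio.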
Background: TR-FRET usually uses a lanthanide donor and a delayed reading to cut background.

Assay [11] addresses T1, Tyrosine-protein phosphatase non-receptor type substrate 1 (Homo sapiens) + Leukocyte surface antigen CD47 (Homo sapiens). Kind of assay: CD47-SIRPalpha protein protein interaction - HTRF assay qHTS validation (AID 1347058; active = well fitted curve in the direction sought with a large enough effect in the signal ratio, not every such curve was filed as active; the % refers to the signal ratio; note: series mostly up to about 38 µM). In short, it runs like this:
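TR-FRET read (Ch1/Ch2 ratio) of soluble extracellular CD47 and Avi-biotinylated SIRPalpha domains in PBS pH 7.4 with 0.05% IGEPAL; 7-point compound titration. Sequential 30 min room-temperature steps; non-biotinylated SIRPalpha as control inhibitor.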

In assay [12] the target is Parathyroid hormone/parathyroid hormone-related peptide receptor (Homo sapiens) (UniProt Q03431). Kind of assay: qHTS for PTHR1 Agonists: Optimization Screen against the NCGC LOPAC library (AID 1347079).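 Note: GloSensor cAMP luminescence in HEK-293 GP2 cells expressing human PTHR1 with IBMX.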 In short, it runs like this: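 Agonist readout: GloSensor cAMP luminescence, read after 15 min at room temperature. HEK-293-derived GP2 line carries PTHR1; compounds tested as a titration for 1 hr at 37C in presence of IBMX. M-PTH (1-15) served as control.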

Assay [13] is described as follows: qHTS of pediatric cancer cell lines to identify multiple opportunities for drug repurposing: Primary screen for TC32 cells (AID 1347089). Note: nearly all actives have a fitted effect of over 60% in size. Note: potency is the fitted concentration of half-maximal effect. In outline: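 Measured quantity: luminescence from CellTiter-Glo, reflecting metabolically active TC32 cells following 48 h of compound. Curves came straight from multi-point titrations, with 8 or 11 points in primary and 11 in confirmatory screening.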

Assay [14] is described as follows: qHTS of pediatric cancer cell lines to identify multiple opportunities for drug repurposing: Primary screen for A673 cells (AID 1347092). Note: nearly all actives have a fitted effect of over 45% in size. Note: potency is the fitted concentration of half-maximal effect. In outline:
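Cells are plated, rested 5 h, dosed by pintool, incubated 48 h, then lysed with CellTiter-Glo and read by luminescence. DMSO is the neutral control; bortezomib at 2.3 uM final is the positive control.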

The nature of assay [15]: qHTS assay to identify small molecule inhibitors of chordoma cells - UCH-1 (AID 1259355). Note: nearly all actives have a fitted effect of over 55% in size. Note: potency is the fitted concentration of half-maximal effect; series mostly up to about 46 µM. In outline: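 Luminescent ATP read-out (CellTiter-Glo, 30min at room temperature) measured viability of UCH-1 cells exposed for 48hr to test drugs at 15 concentrations, co-dosed with a five-agent combination of auranofin, camptothecin, doxorubicin, rubitecan and topotecan.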
Assay [16] is described as follows: NS1 protein of Zika virus - qHTS assay to identify small molecule inhibitors in human HEK 293 cells (AID 1347053). Note: series mostly up to about 46 µM; nearly all actives have a fitted effect of over 55% in size. In outline:
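HEK 293; 20 h pre-culture, 37 C/5% CO2; cpd 1 h pre-infection; ZIKV MR766, MOI = 0.5, 24 h, 37 C; TR-FRET NS1 readout (two anti-NS1 Abs); norm. to no-virus vs infected.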

Assay [17] can be described thus: qHTS of pediatric cancer cell lines to identify multiple opportunities for drug repurposing: Primary screen for DAOY cells (AID 1347090). Note: nearly all actives have a fitted effect of over 55% in size. Note: potency is the fitted concentration of half-maximal effect. In outline:
(§1)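 Eight- or eleven-point concentration series, 48 h treatment at 37 degrees C in growth media; readout CellTiter-Glo luminescence. Potency and efficacy were taken from the concentration-response curves.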

Assay [18] in a line: qHTS of pediatric cancer cell lines to identify multiple opportunities for drug repurposing: Primary screen for SJ-GBM2 cells (AID 1347091). Note: potency is the fitted concentration of half-maximal effect. In outline:
as §1

The target in assay [19] is T1, Tyrosine-protein phosphatase non-receptor type substrate 1 (Homo sapiens) + Leukocyte surface antigen CD47 (Homo sapiens). Kind of assay: CD47-SIRPalpha protein protein interaction - Alpha assay qHTS validation (AID 1347059).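 Note: bead proximity luminescence from CD47 binding SIRPalpha after compound preincubation with SIRPalpha.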 In outline:
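Soluble extracellular domains: Avi-tag biotinylated SIRPalpha (25 nM) preincubated 30 min RT with compound, then 6His-CD47 (12.5 nM) 30 min; Ni-NTA acceptor and streptavidin donor beads (10 ug/mL) 30 min, AlphaScreen read. PBS pH 7.4, 0.05% IGEPAL.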

The source of these data is PubChem BioAssay (NCATS).

Unmarked numbers belong to inactive results. Inconclusive results are not listed. The source made the active and inactive calls. Unless noted, calls come from the whole dose curve; as a rule, active = well fitted curve in the direction sought with a large enough effect; inconclusive = small, poorly fitted or top-dose-only effect, or another doubt; inactive = no such curve, though single readings can be large; an effect the other way counts as inactive or inconclusive.

Sequence of Atrial natriuretic peptide receptor 1 (Homo sapiens) (P16066 whole entry, looked up): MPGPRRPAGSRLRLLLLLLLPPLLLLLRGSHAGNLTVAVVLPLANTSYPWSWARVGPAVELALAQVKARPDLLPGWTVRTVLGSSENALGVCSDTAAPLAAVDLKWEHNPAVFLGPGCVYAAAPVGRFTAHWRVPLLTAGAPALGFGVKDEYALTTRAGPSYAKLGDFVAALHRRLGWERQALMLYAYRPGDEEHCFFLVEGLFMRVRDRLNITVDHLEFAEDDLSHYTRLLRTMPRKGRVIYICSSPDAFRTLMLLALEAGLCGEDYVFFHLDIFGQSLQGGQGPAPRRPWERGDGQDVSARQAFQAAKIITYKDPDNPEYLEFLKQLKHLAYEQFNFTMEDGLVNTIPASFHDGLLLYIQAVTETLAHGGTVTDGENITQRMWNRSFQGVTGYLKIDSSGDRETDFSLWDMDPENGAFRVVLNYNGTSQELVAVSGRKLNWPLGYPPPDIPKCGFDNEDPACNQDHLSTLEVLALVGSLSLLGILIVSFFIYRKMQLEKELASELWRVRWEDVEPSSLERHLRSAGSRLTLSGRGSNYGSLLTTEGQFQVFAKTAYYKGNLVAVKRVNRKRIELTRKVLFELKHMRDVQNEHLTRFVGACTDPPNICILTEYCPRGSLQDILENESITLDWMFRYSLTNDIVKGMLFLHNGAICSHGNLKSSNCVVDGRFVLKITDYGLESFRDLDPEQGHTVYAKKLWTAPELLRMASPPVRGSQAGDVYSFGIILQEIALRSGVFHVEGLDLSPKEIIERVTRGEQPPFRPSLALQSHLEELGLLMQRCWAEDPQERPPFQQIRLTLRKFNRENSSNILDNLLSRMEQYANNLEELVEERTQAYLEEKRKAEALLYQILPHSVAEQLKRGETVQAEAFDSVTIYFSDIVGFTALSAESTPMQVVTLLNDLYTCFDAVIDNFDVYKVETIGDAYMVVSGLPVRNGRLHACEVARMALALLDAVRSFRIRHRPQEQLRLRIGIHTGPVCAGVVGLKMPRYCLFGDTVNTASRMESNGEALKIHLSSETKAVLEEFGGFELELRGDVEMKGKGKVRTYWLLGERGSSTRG
T1 sequence (P78324 whole entry, looked up): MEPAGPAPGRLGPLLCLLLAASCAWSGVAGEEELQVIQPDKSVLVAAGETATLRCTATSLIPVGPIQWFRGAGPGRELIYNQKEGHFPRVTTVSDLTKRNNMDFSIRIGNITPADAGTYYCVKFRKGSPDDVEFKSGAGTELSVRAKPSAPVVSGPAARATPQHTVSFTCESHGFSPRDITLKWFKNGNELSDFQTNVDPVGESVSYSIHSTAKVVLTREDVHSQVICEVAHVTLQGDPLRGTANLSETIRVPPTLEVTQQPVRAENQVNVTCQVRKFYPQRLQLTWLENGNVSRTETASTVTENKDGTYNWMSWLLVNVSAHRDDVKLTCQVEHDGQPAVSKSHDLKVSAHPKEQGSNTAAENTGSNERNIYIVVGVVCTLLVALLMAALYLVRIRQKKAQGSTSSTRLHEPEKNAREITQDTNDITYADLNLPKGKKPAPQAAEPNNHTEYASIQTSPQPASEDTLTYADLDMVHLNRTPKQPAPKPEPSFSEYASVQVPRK
T1 sequence (Q08722 whole entry, looked up): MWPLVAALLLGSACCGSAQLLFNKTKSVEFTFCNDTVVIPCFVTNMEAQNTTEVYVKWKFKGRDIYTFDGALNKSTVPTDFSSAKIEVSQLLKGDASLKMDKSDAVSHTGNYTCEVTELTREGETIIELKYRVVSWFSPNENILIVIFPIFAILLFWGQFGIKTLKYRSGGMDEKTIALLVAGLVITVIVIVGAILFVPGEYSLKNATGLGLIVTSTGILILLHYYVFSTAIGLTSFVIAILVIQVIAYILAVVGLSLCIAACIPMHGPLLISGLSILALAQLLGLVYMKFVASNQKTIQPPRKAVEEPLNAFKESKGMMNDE
Sequence of Atrial natriuretic peptide receptor 2 (Homo sapiens) (P20594 whole entry, looked up): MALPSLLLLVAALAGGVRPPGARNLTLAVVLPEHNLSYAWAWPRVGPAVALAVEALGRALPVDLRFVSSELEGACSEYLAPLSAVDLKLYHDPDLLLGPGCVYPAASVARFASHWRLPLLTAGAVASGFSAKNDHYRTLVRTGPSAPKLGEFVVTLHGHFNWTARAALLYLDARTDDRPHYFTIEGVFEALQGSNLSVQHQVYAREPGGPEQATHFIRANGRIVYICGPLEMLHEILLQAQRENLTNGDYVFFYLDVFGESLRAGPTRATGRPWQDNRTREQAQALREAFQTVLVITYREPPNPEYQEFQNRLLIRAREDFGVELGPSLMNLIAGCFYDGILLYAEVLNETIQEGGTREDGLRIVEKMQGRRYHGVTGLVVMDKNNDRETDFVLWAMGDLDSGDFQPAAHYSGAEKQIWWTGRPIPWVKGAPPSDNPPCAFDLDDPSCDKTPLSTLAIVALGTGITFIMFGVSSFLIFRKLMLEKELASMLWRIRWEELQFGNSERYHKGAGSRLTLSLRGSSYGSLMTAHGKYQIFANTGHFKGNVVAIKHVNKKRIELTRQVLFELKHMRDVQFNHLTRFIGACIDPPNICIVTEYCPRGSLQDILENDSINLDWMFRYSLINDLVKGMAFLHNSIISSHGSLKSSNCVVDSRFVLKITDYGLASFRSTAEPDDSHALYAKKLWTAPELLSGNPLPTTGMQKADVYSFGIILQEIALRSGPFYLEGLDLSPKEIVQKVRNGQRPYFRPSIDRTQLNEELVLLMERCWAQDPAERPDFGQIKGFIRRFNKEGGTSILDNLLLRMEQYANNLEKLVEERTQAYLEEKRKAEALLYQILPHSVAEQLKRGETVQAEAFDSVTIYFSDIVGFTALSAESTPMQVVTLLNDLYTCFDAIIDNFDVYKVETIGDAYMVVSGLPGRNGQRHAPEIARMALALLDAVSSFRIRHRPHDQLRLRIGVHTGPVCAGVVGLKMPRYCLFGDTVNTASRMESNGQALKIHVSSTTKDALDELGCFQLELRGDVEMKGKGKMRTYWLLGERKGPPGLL
Sequence of Parathyroid hormone/parathyroid hormone-related peptide receptor (Homo sapiens) (Q03431 whole entry, looked up): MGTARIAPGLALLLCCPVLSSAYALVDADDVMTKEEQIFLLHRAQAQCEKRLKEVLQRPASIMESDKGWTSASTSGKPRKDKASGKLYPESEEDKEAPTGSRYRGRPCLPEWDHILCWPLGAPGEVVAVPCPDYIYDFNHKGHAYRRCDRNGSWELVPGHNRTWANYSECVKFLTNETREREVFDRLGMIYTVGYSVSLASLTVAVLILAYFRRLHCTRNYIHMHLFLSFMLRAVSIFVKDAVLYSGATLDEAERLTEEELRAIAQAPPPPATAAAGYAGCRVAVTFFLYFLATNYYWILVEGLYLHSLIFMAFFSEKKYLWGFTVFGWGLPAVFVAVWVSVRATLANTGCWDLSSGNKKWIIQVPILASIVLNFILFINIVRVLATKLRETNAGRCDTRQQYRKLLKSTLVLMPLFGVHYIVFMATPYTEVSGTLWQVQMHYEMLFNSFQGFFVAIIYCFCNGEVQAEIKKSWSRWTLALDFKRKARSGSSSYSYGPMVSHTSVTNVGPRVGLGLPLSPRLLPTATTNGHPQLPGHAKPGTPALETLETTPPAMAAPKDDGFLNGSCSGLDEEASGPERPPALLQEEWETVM

Regarding `Nc1ncn([C@@H]2O[C@H](CO)[C@@H](O)[C@H]2O)c(=O)n1`, the result in assay [1], in [5], in assay [10], in assay [11] and in [12] was inactive. Besides, the Potency entry in assay [2], in assay [7], in assay [8] and in [9] was “inactive” in each case. Also, the Potency is 16.6 µM (active) in assay [3], 8.2 µM (active) in [6], 11.8 µM (active) in [13] and 6.68 µM (active) in assay [14]. Moreover, the IC50 (viability decrease) in [4] is 2.35 µM (active).

Consider `CN(C)[C@@H]1C(=O)C(C(N)=O)=C(O)[C@@]2(O)C(=O)C3=C(O)c4c(O)ccc(Cl)c4[C@@H](O)[C@H]3C[C@@H]12`, for which the compound was called inactive in assay [1], in assay [16], in assay [10] and in [12]. Besides, the Potency result in assay [15], in [2], in assay [6], in [8], in assay [9] and in assay [13] was “inactive” throughout. The Potency result in assay [17], in assay [18] and in assay [14] was “inactive” each time.

As for `C[n+]1cc2c3c(ccc2c2ccc4cc5c(cc4c21)OCO5)OCO3`, the outcome in assay [1] and in assay [12] was inactive. Moreover, the Potency in assay [15] was 12.6 µM (active); in assay [2], 13 µM (active); in assay [7] it was 2.07 µM (active); in assay [8], 4.78 µM (active); in assay [9] it was 2.61 µM (active); in [13], 3.25 µM (active). In addition, the Potency was 2.31 µM (active) in assay [17], 1.16 µM (active) in assay [18] and 1.16 µM (active) in assay [14].

Take `CN(C)CCCN1c2ccccc2Sc2ccccc21`: the result in assay [1], in assay [16], in assay [10], in assay [11] and in assay [12] was inactive. Also, the Potency entry in assay [15], in assay [2], in [7], in [8], in assay [19] and in [13] was “inactive” each time. For the same compound, the Potency result in assay [17] was “inactive”.

On to `O=C1NCN(c2ccccc2)C12CCN(CCCC(c1ccc(F)cc1)c1ccc(F)cc1)CC2`, for which the result in [1], in [16] and in assay [12] was inactive. The Potency in assay [15] is 31.6 µM (active); in assay [2] it was 25.9 µM (active); in assay [6], 14.6 µM (active); in assay [18], 23.7 µM (active). Moreover, the Potency entry in assay [8] and in [9] was “inactive” throughout.

With `CN(C)CC[C@@H](c1ccc(Br)cc1)c1ccccn1`, the result in assay [1], in assay [16] and in [12] was inactive. Besides, the Potency result in assay [15], in assay [2], in assay [7], in assay [8], in assay [9] and in assay [13] was “inactive” each time. The Potency entry in [17], in assay [18] and in assay [14] was “inactive” each time.

As for `COc1ccc(CN(CCN(C)C)c2ccccn2)cc1`, the call in assay [1], in assay [16], in assay [10], in assay [11] and in assay [12] was inactive. The Potency entry in assay [15], in assay [2], in assay [6], in assay [9], in assay [13] and in [18] was “inactive” throughout. Besides, the Potency result in [14] is “inactive”.

Consider `c1cc(CN2CCCCC2)cc(OCCCNc2nc3ccccc3s2)c1`, for which the outcome in [1], in [16], in [10] and in [12] was inactive. The Potency entry in [15], in [2], in [8], in assay [9], in [13] and in assay [17] was “inactive” each time. For the same compound, the Potency in assay [6] is 14.6 µM (active).

As to `CC1=NS(=O)(=O)c2cc(Cl)ccc2N1`, the compound was called inactive in assay [1], in assay [16], in [10] and in [12]. For the same compound, the Potency result in [15], in [2], in assay [8], in assay [9], in assay [13] and in assay [18] was “inactive” each time. Moreover, the Potency result in assay [14] was “inactive”.

Consider `CC1=C(C)C(=O)C(CCCCC#CCCCC#CCO)=C(C)C1=O`, for which the result in [1], in assay [16], in [10] and in assay [12] was inactive. In addition, the Potency result in [15], in assay [2], in assay [8], in assay [9], in [19] and in assay [13] was “inactive” in each case. Moreover, the Potency entry in [17] and in assay [18] was “inactive” in each case.
